Compound activity from PubChem.
FAS-TE inh: inhibitors of human fatty acid synthase thioesterase domain. recombinant FAS-TE, OMFH fluorogenic substrate, fluorescence endpoint. P49327. inhibition, % at 15 µM. 360,000 compounds, 0.67% hits. AID 602261;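 active means compounds whose normalised, plate-corrected inhibition of enzyme fluorescence in the single-dose primary screen is 50% or more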;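 further: 0% = DMSO with enzyme and 100% = substrate without enzyme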
Target sequence (P49327 whole entry, looked up, the tested form may be a part): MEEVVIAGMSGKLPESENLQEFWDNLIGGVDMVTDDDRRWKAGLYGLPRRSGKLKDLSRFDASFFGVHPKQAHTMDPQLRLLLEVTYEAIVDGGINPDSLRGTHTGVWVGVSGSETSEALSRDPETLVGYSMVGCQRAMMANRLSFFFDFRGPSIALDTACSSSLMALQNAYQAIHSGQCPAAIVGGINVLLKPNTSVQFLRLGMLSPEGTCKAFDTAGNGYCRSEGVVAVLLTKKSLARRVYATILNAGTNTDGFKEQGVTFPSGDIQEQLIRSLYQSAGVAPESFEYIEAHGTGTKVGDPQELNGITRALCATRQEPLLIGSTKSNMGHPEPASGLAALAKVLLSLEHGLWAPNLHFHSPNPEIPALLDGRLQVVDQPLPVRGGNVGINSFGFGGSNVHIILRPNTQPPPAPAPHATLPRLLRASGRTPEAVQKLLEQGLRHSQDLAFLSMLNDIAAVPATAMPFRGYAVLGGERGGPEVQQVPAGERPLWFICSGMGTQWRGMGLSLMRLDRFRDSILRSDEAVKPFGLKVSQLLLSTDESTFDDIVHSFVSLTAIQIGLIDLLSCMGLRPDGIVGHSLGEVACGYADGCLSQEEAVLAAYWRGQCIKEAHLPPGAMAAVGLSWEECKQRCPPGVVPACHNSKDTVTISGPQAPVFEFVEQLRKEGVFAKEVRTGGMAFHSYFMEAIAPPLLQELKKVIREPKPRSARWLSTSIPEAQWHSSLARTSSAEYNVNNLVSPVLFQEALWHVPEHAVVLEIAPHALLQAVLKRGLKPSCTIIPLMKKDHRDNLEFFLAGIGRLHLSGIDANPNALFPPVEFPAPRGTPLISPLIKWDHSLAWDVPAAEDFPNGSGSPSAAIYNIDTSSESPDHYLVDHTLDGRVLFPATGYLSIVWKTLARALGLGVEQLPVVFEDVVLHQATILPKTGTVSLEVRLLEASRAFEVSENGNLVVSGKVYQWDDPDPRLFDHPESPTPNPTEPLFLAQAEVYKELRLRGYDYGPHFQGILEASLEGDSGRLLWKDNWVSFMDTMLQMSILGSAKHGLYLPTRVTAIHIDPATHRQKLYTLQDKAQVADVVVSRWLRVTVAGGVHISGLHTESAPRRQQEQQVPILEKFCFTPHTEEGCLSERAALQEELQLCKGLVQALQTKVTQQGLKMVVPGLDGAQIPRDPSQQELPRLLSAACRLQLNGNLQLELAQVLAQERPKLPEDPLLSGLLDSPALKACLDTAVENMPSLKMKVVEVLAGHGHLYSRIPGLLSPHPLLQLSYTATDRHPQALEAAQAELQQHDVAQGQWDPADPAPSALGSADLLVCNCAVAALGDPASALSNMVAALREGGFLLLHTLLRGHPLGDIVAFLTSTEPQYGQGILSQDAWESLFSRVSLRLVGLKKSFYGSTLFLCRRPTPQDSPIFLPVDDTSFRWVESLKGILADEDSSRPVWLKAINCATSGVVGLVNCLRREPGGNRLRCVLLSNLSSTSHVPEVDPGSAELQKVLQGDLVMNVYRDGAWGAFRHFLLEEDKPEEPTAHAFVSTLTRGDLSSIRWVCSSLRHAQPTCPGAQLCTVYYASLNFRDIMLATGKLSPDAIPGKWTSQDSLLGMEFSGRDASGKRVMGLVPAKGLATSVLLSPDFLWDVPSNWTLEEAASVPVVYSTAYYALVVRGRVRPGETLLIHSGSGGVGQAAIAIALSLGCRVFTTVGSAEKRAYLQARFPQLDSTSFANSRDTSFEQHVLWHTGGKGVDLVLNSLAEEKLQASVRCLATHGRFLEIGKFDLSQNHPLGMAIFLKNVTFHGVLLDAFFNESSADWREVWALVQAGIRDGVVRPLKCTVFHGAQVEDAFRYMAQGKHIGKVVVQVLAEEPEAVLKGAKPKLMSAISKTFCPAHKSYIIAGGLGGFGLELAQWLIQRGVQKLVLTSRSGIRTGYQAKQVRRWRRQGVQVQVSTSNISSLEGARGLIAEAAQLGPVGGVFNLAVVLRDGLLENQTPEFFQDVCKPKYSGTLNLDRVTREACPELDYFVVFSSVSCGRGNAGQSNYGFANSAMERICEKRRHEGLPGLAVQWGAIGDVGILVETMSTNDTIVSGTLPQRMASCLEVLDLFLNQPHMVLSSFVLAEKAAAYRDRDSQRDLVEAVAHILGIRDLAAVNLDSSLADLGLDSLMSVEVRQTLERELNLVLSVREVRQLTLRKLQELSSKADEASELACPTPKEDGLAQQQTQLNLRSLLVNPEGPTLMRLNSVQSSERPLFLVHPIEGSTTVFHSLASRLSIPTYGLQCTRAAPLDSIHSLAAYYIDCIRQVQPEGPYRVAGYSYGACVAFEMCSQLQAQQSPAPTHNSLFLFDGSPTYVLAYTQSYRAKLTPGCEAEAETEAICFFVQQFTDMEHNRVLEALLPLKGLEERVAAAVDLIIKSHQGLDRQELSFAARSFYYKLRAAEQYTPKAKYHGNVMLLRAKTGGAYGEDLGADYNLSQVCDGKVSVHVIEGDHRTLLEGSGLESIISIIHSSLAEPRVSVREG
Myeloid diff MLP: promotes myeloid progenitor differentiation. ER-HoxA9 myeloid progenitors, lysozyme-GFP differentiation, flow cytometry. calls only at 10 µM. 360,000 compounds, 1% hits;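 active means normalized GFP-positive differentiation at or above the plate's own cutoff, the solvent-only control mean plus 3 SD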;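 further: cells exposed to compound for four days before flow analysis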
MPTP block: inhibitors of mitochondrial permeability transition pore; isolated mouse mitochondria, Ca2+ swelling absorbance, 30 min; inhibition, % at 10 µM; 360,000 compounds, 1.4% hits; AID 602449;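 active means inhibition of 50% or more, scaled per plate between neutral and stimulator controls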;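 further: 0% = DMSO wells given calcium and 100% = 1 mM EGTA wells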
GRIN3A LBD mod: modulates the human NR3A ligand-binding domain; AID 1259313; 340,000 compounds, 2.5% hits; NR3A LBD differential scanning fluorimetry, Tm shift; 0% = protein alone, 100% = glycine-bound protein; Tm shift relative to glycine control, % at 25 µM;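 active means melting temperature shift of at least 10% of the positive control shift, at one fixed dose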
rCAG RNA binder: molecules binding r(CAG) RNA repeats; r(CAG) RNA repeat, TO-PRO-1 dye displacement fluorescence; inhibition, % at 3 µM; 370,000 compounds, 1.3% hits;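 active means inhibition above the plate cutoff, the mean of all test compounds on that plate plus 3 SD, cut at about 35% in these data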;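 further: 0% = DMSO alone and 100% = 100 µM mitoxantrone as full dye displacement; higher means more dye released from RNA so lower well fluorescence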
* marks the source's active call; other numbers are inactive results; i = inactive; ? = inconclusive; · = not tested or not shown; + = active, no number. Compounds with a hit are over-represented: about 5.7% of the library has one in this group of screens.

SMILES | FAS-TE inh | Myeloid diff MLP | MPTP block | GRIN3A LBD mod | rCAG RNA binder
COc1cccc(-c2cc(C(=O)Nc3ccc4c(c3)OCO4)no2)c1 | -5 | i | 2 | 15* | -1
COCCOC(=O)C(C#N)c1nc2ccccc2nc1N1CCN(Cc2ccccc2)CC1 (stereo not given) | 11 | + | 0 | -20 | ·
COc1ccc(C(=O)c2[nH]c(N)c(C(=O)c3c[nH]c4ccccc34)c2-c2ccc(OC)cc2)cc1 | · | · | · | · | 16
CCCCCNC(=O)C(=O)C1C(=O)Nc2ccccc21 (stereo not given) | 1 | i | 1 | 28* | -2
COc1ccc(CCn2c(=N)c(C(=O)NCCN3CCOCC3)cc3c(=O)n4ccccc4nc32)cc1OC | -7 | i | -1 | 15* | -1
COC(=O)c1cccc(OC[C@@H](O)CN2CCC(C(O)(c3ccccc3)c3ccccc3)CC2)c1 | · | · | · | · | 0
O=S1(=O)c2ccc(N3CCSCC3)cc2Oc2ccccc2CN1Cc1cn(Cc2cccc(C(F)(F)F)c2)nn1 | · | · | · | · | 13
COc1ccc(CCNC(=S)Nc2ccc(C(C)C)cc2)cc1 | 26 | i | 37 | 3 | -2
COc1ccc(OC)c(-c2cc(C(=O)Nc3c(C)nn(Cc4ccccc4C)c3C)no2)c1 | 28 | + | -1 | -1 | ·
Cc1[nH]c2ccccc2c1C(=O)COC(=O)c1c(-c2c(F)cccc2Cl)noc1C | 22 | i | 23 | 29* | 6
C=C(C)COc1ccc(-c2nc(N)ncc2-c2ccc(Cl)cc2)c(O)c1 | 32 | i | 1 | 20* | 4
CCOc1ccccc1-c1nc(-c2ccc(NC(=O)c3ccc(Br)o3)cc2)no1 | · | · | · | 16* | 9
C[C@H]1C=C(C(=O)N2CCOCC2)O[C@@H](OCc2ccc(CO)cc2)C1 | -10 | + | -2 | 1 | 0
O=C(CN1CCOCC1)Nc1cc(C(F)(F)F)ccc1Cl | -1 | i | -1 | 1 | -1
C[C@@H]1C=CCCO[C@]12C(=O)N(CC1CC1)c1ccccc12 | · | · | · | · | 1
Nc1[nH]c2cc(C(F)(F)F)ccc2c1C(=O)N1CCN(CCc2ccccc2)CC1 | · | · | · | · | 3
O=C(NCc1ccco1)C1CCN(C(=O)c2ccc(Cl)cc2Cl)CC1 | -3 | + | 0 | -1 | 4
O=c1c(/C=C(\O)c2ccccc2)nc2ccccc2n1-c1ccccc1 | -38 | + | 0 | 0 | -2
Cc1ccc(C)c(NC(=O)c2ccccc2C(=O)c2ccccc2)c1 | 11 | i | -1 | · | -4
COc1cc2c(cc1NC(=O)/C=C/c1ccccc1)oc1ccccc12 | 41 | i | 5 | 20* | 17
CCCC[C@H](C(=O)N(CC)c1ccccc1)[C@@H](O)c1ccc(Cl)cc1 | · | · | · | · | 2
CN(Cc1ccccc1)C(=O)c1cccc(NC(=O)Cc2ccc(NC(=O)C3CCN(S(=O)(=O)c4cccc([N+](=O)[O-])c4)CC3)cc2)c1 | 37 | i | -1 | 7 | 17
CC(=O)O[C@@H]1CCC[C@@]2(C(=O)Nc3ccccc32)[C@H]1NC(=O)C(C)C | · | · | · | · | 3
Oc1ccc(Cl)cc1/C=C/c1ccc2cccc(O)c2n1 | 12 | i | 14 | 30* | 32
COC(=O)c1ccc(C(=O)Nc2ccc3nc(-c4ccncc4)[nH]c3c2)cc1 | 1 | i | 8 | 15* | 5
SMILES | FAS-TE inh | Myeloid diff MLP | MPTP block | GRIN3A LBD mod | rCAG RNA binder
CCc1c(-c2ccccc2Br)ncn1CCc1ccccc1OC | · | · | · | · | 1
Clc1ccccc1/C=N/NC1=Nc2cccc3cccc1c23 | 2 | i | -1 | 19* | 8
O=C(Nc1ccc2nc(-c3ccccc3)[nH]c2c1)c1cccs1 | 1 | i | 2 | 30* | 0
Cc1cc(C)c(S(=O)(=O)N2CCCCC2CCNC(=O)C(=O)NC2CC2)c(C)c1 (stereo not given) | -6 | + | -2 | 0 | ·
Cc1ccc(NC(=O)CN2CCC(Cc3ccccc3)CC2)cc1S(=O)(=O)N(C)C | 23 | + | 3 | -1 | -6
CCOc1ccc(C(=O)CSc2nnc(SCc3ccc(Cl)cc3)s2)cc1 | · | · | · | · | 4
Cc1cccc2nc(-c3ccccc3)c(-c3ccc(CN4CCC5(CC4)CNc4ccccc45)cc3)nc12 | · | · | · | · | 11
Cc1ccc(C(=O)NCc2ccco2)o1 | -2 | + | 2 | 0 | 4
O=C1c2ccccc2C(=O)c2c(/C=C/N3CCCCC3)ccnc21 | -3 | + | 2 | 1 | 7
O=CN(/C=C1\Sc2ccccc2C1=O)Cc1ccccc1 | -2 | i | 3 | 22* | 5
Nc1nonc1-n1nnc(C(=O)N/N=C/c2cc(Br)cs2)c1-c1ccccc1 | 2 | ? | 0 | 15* | 3
CCN(CC)C(=O)[C@H]1C[C@@H]2[C@H](C[C@@H](c3ccccc3)[C@H]1C)N(c1ccc(F)cc1)C(=O)N2CCCOc1ccccc1 | · | · | · | · | 5
CCC(Sc1ncccc1C(=O)O)C(=O)N1CCOCC1 (stereo not given) | -8 | i | -1 | -1 | -1
CCNc1nc(NCC)nc(N2CC(=O)N(CC(=O)OCC)C2=N)n1 | -8 | i | -1 | 1 | -2
CC(C)(C)CN1CCC(n2nccc2NC(=O)c2ccccc2Cl)CC1 | -3 | i | -2 | 1 | -6
O=S(=O)(Nc1ccc(Cc2ccncc2)cc1)c1ccc(Cl)c(Cl)c1 | 29 | i | 0 | -2 | 5
COC(=O)Cc1ccc(NC(=S)NC2CC2)cc1 | -5 | + | 0 | 1 | 3
COc1cccc(N(C)C(=O)[C@@H](C)[C@@H](O)c2ccc(C(C)=O)cc2)c1 | · | · | · | · | 0
O=C(NCC1CCN(C(=O)C(=O)c2cc3ccccc3o2)CC1)c1ccc2c(c1)OCC2 | · | · | · | · | 4
CC(=O)c1cccc(OC(=O)c2ccc3c(=O)n4c(nc3c2)CCC4)c1 | -4 | i | -1 | 1 | ·
C/C(=N/OCO/N=C(\C)c1ccccc1)c1ccccc1 | 19 | i | 0 | 11* | -3
COc1ccc(-c2[nH]c(-c3ccccc3)nc2SCC(=O)Nc2nccs2)cc1 | 8 | i | 2 | -5 | 6
Cc1oc(-c2ccc(-c3ccccc3)cc2)nc1CN1CCN(CC(=O)N(C)C)CC1 | -7 | i | -6 | -1 | -2
CC(C)c1ccc(NC(=O)C(c2ccc3c(c2)OCO3)N2CCCCC2)cc1 (stereo not given) | 29 | i | 7 | -3 | -1
COc1cc2c(cc1OC)n(CC(=O)NC1CCCCCC1)n1c(C)cc(=O)nc21 | 9 | i | 1 | 0 | 5
Nc1[nH]n(-c2ccccc2)c(=O)c1N=Nc1ccc2c(c1)OCO2 | 21 | i | 3 | 11* | 7
O=C(CSc1ncnc2[nH]ncc12)Nc1nc(-c2ccc(F)c(F)c2)cs1 | -22 | i | 14 | 20* | -7
COCCNC(=O)C(=O)NCC1OCCN1S(=O)(=O)c1ccc(C)cc1 (stereo not given) | -6 | i | -1 | 14* | 0
O=[N+]([O-])c1ccccc1-c1cc(-c2cc(Cl)ccc2O)n[nH]1 | -2 | i | 20 | 18* | 24
COc1cccc(N2CCc3c(C)nc4ccc(Cl)cc4c32)c1 | 8 | ? | -1 | -2 | 9
